Compound activity: PubChem, National Center for Advancing Translational Sciences (NCATS)
DT40 TDP1 no CPT = qHTS for Inhibitors of human tyrosyl-DNA phosphodiesterase 1 (TDP1): qHTS in cells in absence of CPT. DT40 Tdp1-/- hTDP1 cells, no CPT, ATP luminescence, 48 h. Potency, µM (highest dose often 46.2 µM), usual class: inhibitors. actives 15% (n = 420,000); note: nearly all actives have a fitted effect of over 55% in size
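Seeded 400 DT40-hTDP1 cells/well (vehicle DMSO, no 20 nM CPT); pinned compounds; ≥48 hr at 37 °C; CellTiter-Glo luminescence as viability measure.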
TDP1 cell CPT = DT40-hTDP1 cell growth loss with CPT. actives 12% (n = 420,000). chicken DT40 Tdp1-/-;hTDP1 cells + 20 nM CPT, ATP luminescence, 48 h. Potency, µM (series often up to 46.2 µM), usual class: inhibitors; note: nearly all actives have a fitted effect of over 55% in size
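Chicken DT40 Tdp1-/- cells stably complemented with human TDP1 were seeded at 400 cells/well in medium containing 20 nM camptothecin, exposed to pin-transferred compounds, and grown at 37 °C for at least 48 hr. Viability was read as ATP luminescence.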
HT1080 IDH1KD tx = HT-1080 IDH1 knockdown cell toxicity (counter line); actives 2% (n = 360,000); HT-1080 IDH1 knockdown viability, ATP luminescence, 48 h; Potency, µM (titrated, usually from 46.1 µM), hits mostly cytotoxic
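Assay cells: HT-1080 with IDH1 knockdown, 750 per well, RPMI/5% FBS. Exposure: 48 h at 37 °C following 2 h pre-incubation. Read: CellTiter-Glo luminescence; fitted concentration-response, curve class assigned.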
uPA generation = cell surface uPA generation inhibition | actives 0.31% (n = 330,000) | Potency, µM (titrated, usually from 38.3 µM), actives largely listed as inhibitors | cell surface uPA generation assay, qHTS | AID 540303; active = well fitted inhibition curve with a large enough effect; inconclusive = small, poorly fitted or top-dose-only effect; inactive = no such curve, though single readings can be large or run the other way; tested in mouse RAW 264.7 cells; note: nearly all actives have a fitted effect of over 55% in size
IL-1B inflam inh = inflammasome signaling inhibition, IL-1 beta readout; THP-1 LPS/ATP IL-1B secretion, AlphaLISA, 16 h; hits give low values; activity change, % at 57.5 µM; actives 4.7% (n = 360,000); in the data active = activity change below about -50%; inconclusive = mostly about -30% to -49%
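Secreted IL-1B measured by AlphaLISA bead assay after 16 h compound exposure of THP-1 cells; compounds (final up to 57.5 uM) added 1 h before LPS (250 ng/mL) and ATP (1.25 mM) stimulation; lower signal means less secretion.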
HT1080-NT tox = kills 2HG-producing HT-1080-NT fibrosarcoma cells; HT-1080-NT fibrosarcoma viability, CellTiter-Glo ATP luminescence, 48 h; Potency, µM (series often up to 46.1 µM), usual class: cytotoxic; actives 1.6% (n = 360,000);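 note: NT is the 2HG producing partner of a matched IDH1 knockdown line; nearly all actives have a fitted effect of over 55% in size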
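Fibrosarcoma NT cells, 750 per well in 5% FBS RPMI, were exposed to compound for 48 hours. Viability: CellTiter-Glo luminescence.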
A number is an active result; - = inactive; ? = inconclusive; . = not tested or not shown; [ ] = another dose, or the depositor's remark. Rows were chosen to be rich in hits. Some 19% of all compounds tested hit in one or more screens of this group. Unless noted, calls come from the whole dose curve; as a rule, active = well fitted curve in the direction sought with a large enough effect; inconclusive = small, poorly fitted or top-dose-only effect, or another doubt; inactive = no such curve, though single readings can be large; an effect the other way counts as inactive or inconclusive.

SMILES	DT40 TDP1 no CPT	TDP1 cell CPT	HT1080 IDH1KD tx	uPA generation	IL-1B inflam inh	HT1080-NT tox
COc1ccc(S(=O)(=O)N2CCN=C2SCc2cccc(C)c2)cc1	?	-	-	-	?	-
CC(C)(C)OC(=O)N1CCCC(C(=O)Nc2cccc(C(=O)NCCCc3ccccc3)c2)C1 (stereo not drawn)	?	?	-	-	-	-
C=C(C)c1ccc(C(C)(C)NC(=O)NCc2ccco2)cc1	-	-	-[9.24 µM]	-	-	-
COc1ccc(-n2nc(C)c3c(C(F)(F)F)cc(-c4cccnc4)nc32)cc1	-	-	.	.	.	.
O=C(Cc1ccc(F)cc1)N1CCN(c2ccc([N+](=O)[O-])cc2)CC1	?	20.6µM	-	-	-	-
CN(C)C(=O)CCc1ccc2c3c([nH]c2c1)[C@]1(C)[C@@H](C(=O)N2CCOCC2)C[C@H](CC(=O)NC(C)(C)C)C(=O)N1CC3	-	-	-	-	-	-
O=C(CCN1CCCC1=O)NC1CCCc2c1cnn2-c1ccc(F)cc1F (stereo not drawn)	-	-	-	-	-	-
COC(=O)[C@]12CCCCC=C1N(Cc1ccco1)C(=O)[C@H](CC(=O)NCc1ccc(C)o1)C2	?	?	-	.	-	-
COc1ccc(OC)c(NC(=O)CSc2cn(CC(=O)N3CCCCCC3)c3ccccc23)c1	20.6µM	?	.	.	.	.
CC[C@]12c3[nH]c4cc(CCC(=O)N(C)C)ccc4c3CCN1C(=O)[C@@H](CC(=O)NCC13CC4CC(CC(C4)C1)C3)C[C@@H]2C(=O)N1CCN(C(=O)c2ccco2)CC1	16µM	?	?	-	-	-
O=C(Cc1cccc(NC(=O)C2CCCN(C(=O)CCc3ccccc3)C2)c1)Nc1ccc(C(=O)N2CCOCC2)cc1 (stereo not drawn)	?	?	-	-	-	-
O=c1cc(O)c2sc(Nc3ccc(Cl)c(F)c3)nc2[nH]1	4.6µM	5.2µM	-	-	-	-
COc1ccc(C(=O)Nc2nnc(S(=O)(=O)N(C)Cc3ccccc3)s2)cc1	-	-	-	-	-	-
COc1ccc(CNC(=O)Cc2c(C(=O)O)c(C)cn2C)cc1	-	-	.	.	.	.
O=C(Cc1ccc(-c2ccccc2)cc1)NCCS(=O)(=O)N1CCN(c2ccccc2F)CC1	14.6µM	10.3µM	.	.	.	.
COc1ccccc1-c1c(C)nn2c(N3CCC(C)CC3)cc(C)nc12	?	-	-	-	-51	-
COC(=O)c1ccc2c(=O)[nH]c(COC(=O)c3c(-c4ccccc4)noc3C)nc2c1	-	?	-	-	-	-
CCNc1ncc2nc(-c3ccccc3)c(=O)n(CCC#N)c2n1	-	-	.	.	.	.
O=C(C1CCC(CNc2c(N3CCCCC3)c(=O)c2=O)CC1)N1CCc2ccccc2C1 (stereo not drawn)	16µM	?	-	-	-	-
O=S(=O)(Nc1ccc2c(c1)nc1n2CCOC1)c1ccc(Cl)cc1	13µM	?	-	-	-	-
Cc1c(Cl)c(C(=O)N2CCCC2)nn1C	-	-	-	-	-	-
CN(C(=O)c1ccc(NC(=O)Cc2cccc(NC(=O)C3CCCN(C(=O)CCc4ccccc4)C3)c2)cc1)C1CCCC1 (stereo not drawn)	?	29µM	-	-	-	-
Cc1nc2cncnc2n(Cc2ccccc2Cl)c1=O	-	-	.	.	.	.
Cc1ccc(C)c(Cn2c3ccccc3c3cnn(CC(=O)NCC(C)c4ccccc4)c(=O)c32)c1 (stereo not drawn)	23.1µM	13µM	.	.	.	.
CCc1ccc(CN2CCC(C(=O)Nc3ccc(Oc4ccccc4)nc3)CC2)o1	23µM	16µM	?	-	-	-
SMILES	DT40 TDP1 no CPT	TDP1 cell CPT	HT1080 IDH1KD tx	uPA generation	IL-1B inflam inh	HT1080-NT tox
COc1ccccc1-c1nnc(NC(=O)c2ccc(S(=O)(=O)N(C)Cc3ccccc3)cc2)o1	9.2µM	13µM	?	-	-	?
COc1ccc(C)cc1-n1c(SCC(=O)NC2CC2)nc2ccccc2c1=O	?	18.4µM	-	-	?	-
COc1cccc(OC)c1C(=O)Nc1ccc(Br)c(C(=O)c2ccccc2)c1	16µM	?	-	-	-	-
Cc1cccc(NC(=O)CN2CCCCCC2)c1	-	-	-	-	-	-
CN(C)CCCN(Cc1ccccc1)C(=S)NCc1ccccc1	?	-	-	-	-	-
O=C(NCC(=O)N(c1cccnc1)C(C(=O)NC1CCCC1)c1cccs1)c1ccco1 (stereo not drawn)	-	-	-	-	-	-
CCn1c(SCC(=O)Nc2oc(C)c3c(C)n[nH]c(=O)c23)nnc1-c1ccco1	-	-	-	.	-	-
COc1cc(CN2C(=O)C(C)ON=C2c2cccs2)cc(OC)c1 (stereo not drawn)	?	-	-	.	-	-
CNc1nc(N)c([N+](=O)[O-])c(N2CCCCCC2)n1	-	-	-	-	-	-
Cn1nc(CC(=O)Nc2cccc3ncccc23)c2ccccc2c1=O	21µM	13µM	?	-	-	-
COc1ccc(-c2csc(C(NC(C)=O)c3cccc(OC)c3)n2)cc1 (stereo not drawn)	?	?	-	.	-	-
ClCc1ncc(-c2ccc(Cl)cc2)o1	16µM	15µM	-	-	?	-
Cc1ccc(CNC(=O)Cn2nnc(C(=O)Nc3cc(C)ccc3C)c2N)cc1	-	-	?	-	-	?
C[C@H](CO)N1C[C@H](C)[C@@H](CN(C)Cc2ccc3c(c2)OCO3)Oc2ccc(NS(C)(=O)=O)cc2C1=O	-	-	-	-	-	-
CC(=O)Oc1ccc2c(=O)c(Oc3ccccc3)coc2c1OC(C)=O	?	-	-	-	-	-
CC1CCCCN1S(=O)(=O)c1ccc(C(=O)Nc2nnc(C3CC3)o2)cc1 (stereo not drawn)	?	16µM	?	-	-	-
CCCn1c(SCc2nc3ccccc3s2)n[nH]c1=O	-	-	-	-	-	-
Cc1cccc(-c2noc(CNC(=O)c3ccc4c(c3)OCO4)n2)c1	-	-	-	-	-	-
Cc1ccc(C)c(N(CC(=O)NC2CCCCC2)C(=O)c2csnn2)c1	-	-	-	-	-	-
Cc1c(F)c(N2CCNC(C)C2)cc2c1c(=O)c(C(=O)O)cn2C1CC1 (stereo not drawn)	-	-	.	.	.	.
CCc1ccc(NC(=S)NC2CCN(Cc3ccccc3)CC2)cc1	12µM	7.3µM	-	-	-	-
O=C(c1cccs1)N1CCN(c2nnc(-c3ccccc3)c3ccccc23)CC1	?	?	-	-	-87	-
COc1ccc(C2CCc3cc4c(cc3C2=NOC(C)=O)OCO4)cc1OC (stereo not drawn)	14.6µM	20.6µM	?	.	-	-
CC(C)Oc1ccc(C(=O)N(Cc2ccco2)c2ccccn2)cc1	?	-	.	.	.	.
CCN(CC)S(=O)(=O)c1cc(C(=O)N2CCc3ccccc32)ccc1Cl	9.2µM	?	?	-	-	?
CCOC(=O)c1cnc2ccc(OCC)cc2c1NCCc1ccc(OC)c(OC)c1	2.3µM	3.3µM	.	.	.	.
COc1cc(/C=C/C(=O)c2ccc(NS(=O)(=O)c3ccc(C)cc3)cc2)ccc1OC(F)F	18µM	?	?	-	-93	?
CCn1nc(C)cc1C(=O)NCCN1Cc2ccccc2OC(c2ccccc2F)C1 (stereo not drawn)	16µM	?	.	.	.	.
